Max response data for 96 compounds are collected here from PubChem BioAssay AID2314 (National Center for Advancing Translational Sciences (NCATS), 2010).

Out of some 300,000 compounds screened, about 37,000 (12%) were called active. What follows is part of a selection rich in actives, with near analogues and random picks from the rest. Values without a mark were called inactive. No stated cut-off is given here; in the data, active means max response mostly above about 13% (no sharp cut-off); inactive means mostly below about 14%.

This assay in a line: Cycloheximide Counterscreen for Small Molecule Inhibitors of Shiga Toxin. Further: read at 38.3 µM for the half of the compounds with a filed dose; 0% is about no effect. As to conditions: cell reporter, cycloheximide protein synthesis inhibition counterscreen; hits give high values. A general note: The purpose of a counterscreen is to sort out artefacts and off-target activity.
As for `Cc1ccc(C)c(-n2cc(CN3CCN(C(=O)c4ncn[nH]4)CC3)c(-c3ccccc3)n2)c1`, the max response was -1.39%.
Next, `CN(Cc1cnccn1)C(=O)c1cc(COc2cccc(C(F)(F)F)c2)on1`: 37.1% (active); `CC(C)C[C@H](NC(=O)C1CC(=O)N(c2ccc3c(c2)OCCO3)C1)C(=O)NC1CCCC1` (stereo partly specified): 6.36%; `COc1ccccc1C(C)NC(=O)Cc1ccsc1` (stereo unspecified): 5.18%.
For the compound `CC(=O)c1cccc(NC(=O)C2COc3ccccc3O2)c1` (stereo unspecified), the max response is 23.2% (active).
In the case of `CCOC(=O)N1CCN(Cc2nc3cc(NC(C)=O)ccc3n2C)CC1` it was -2.56%; in that of `Cc1ccc(-n2ncc(C(=O)NC3CC3)c2C2CCN(C(=O)OC(C)(C)C)CC2)c(C)c1`, 5.17%; in that of `O=C(O)Cc1sc(-c2ccccc2)nc1-c1cccs1`, 16.4%.
In the case of `Cc1nn(-c2ccccc2)c(NC(=O)c2cccs2)c(-c2ccc(Cl)cc2)c1=O` it was -4.56%; in that of `Cc1ccc(-c2ccc(=O)n(Cc3ccc(F)cc3Cl)n2)cc1`, 7.94%.
Next, `CCCCC1S/C(=N/N=C/c2cccs2)NC1=O` (stereo unspecified): -2.78%; `Cn1c(N2CCOCC2)c(C=O)c2ccccc21`: -2.7%; `COc1ccc(NC(=O)C(C)N2c3cccc4cccc(c34)S2(=O)=O)c(OC)c1` (stereo unspecified): -5.29%.
Consider `O=C(NCc1cccnc1)C12CC3CC(CC(C3)C1)C2`, for which the max response is -4.42%.
Next, `COc1ccc(CN2CCn3ncc(C(=O)Nc4ccc(Cl)cc4Cl)c3C2=O)cc1`: -1.27%; `CC(=O)Nc1ccc(S(=O)(=O)Nc2ccc(-c3ccc4nnc(C)n4n3)cc2)cc1`: -1.66%.
Regarding `O=C(O)CCCN1C(=O)C2C3c4ccccc4C(c4ccccc43)[C@@H]2C1=O` (stereo partly specified), the max response was -1.2%.
In the case of `CCCCN(CC(=O)NC(C)(C)C)C(=O)C(=O)Nc1ccc2c(c1)OCCO2` it was 5.6%.
Take `Cc1ccccc1N1CC(C(=O)Nc2ccc3c(c2)OCO3)CC1=O` (stereo unspecified): the max response is 15.7%.
`COc1cc(C(=S)N2CCOCC2)cc(OC)c1OC(=O)c1cc([N+](=O)[O-])c(C)c([N+](=O)[O-])c1`: the max response was -3.02%.
In the case of `CC1CN(C(=S)Nc2ccc(S(N)(=O)=O)cc2)CC(C)O1` (stereo unspecified) it was -1.03%; in that of `Clc1ccc(N/N=C/c2cccs2)nn1`, 22.2% (active).
Next, `Cc1cc(C(=O)OCC(=O)Nc2nccs2)c2ccccc2n1`: -4.23%; `CC1CCN(C2=NC(=O)/C(=C/c3cn[nH]c3-c3ccccc3)S2)CC1`: 20.1%; `Cc1cc(C)cc(C(=O)NCCN2CCOCC2)c1`: -3.62%.
Next, `COc1ccccc1-c1cnn2c(N3CCOCC3)cc(C)nc12`: 52% (active).
Take `Cc1cc(C(=O)N/N=C/c2ccc(N3CCOCC3)cc2)c(C)o1`: the max response was 26.5% (active).
On to `COCC1CCN(C(=O)C2CCC(=O)N(CC3CCCCC3)C2)CC1` (stereo unspecified), for which the max response was -2.01%.
In the case of `CCc1ccc(NC(=O)CS(=O)CC(=O)N2CCN(c3ccccc3F)CC2)cc1` (stereo unspecified) it was 3.43%.
In the case of `CC(=O)Nc1cc2ccc(OC(C)=O)cc2oc1=O` it was -3.66%; in that of `Cc1cccc(C)c1NC(=O)CS(=O)CC(=O)N1CCN(c2ccccc2)CC1` (stereo unspecified), -5.35%; in that of `O=C(Cc1ccccc1Cl)N1CCOCC1`, -3.01%.
Next, `O=C(Nc1cccc(Br)c1)c1ccc2snnc2c1`: 26.9% (active).
As for `CCCc1ccc(OCCNC(=O)c2ccco2)cc1`, the max response was 37.4% (active).
Next, `O=C(Nc1ccccc1C(=O)O)c1ccc(N2C(=O)C3CC=CCC3C2=O)cc1` (stereo unspecified): -5.5%.
On to `Cc1noc(C)c1-c1ccc2ncnc(NCc3ccc4[nH]ccc4c3)c2c1`, for which the max response was 56.1% (active).
In the case of `Cc1cc2oc(C(=O)Nc3c(C)n(C)n(-c4ccccc4)c3=O)c(C)c2cc1Cl`, the max response was -5.74%.
`O=C(Cc1cccs1)Nc1ccc([N+](=O)[O-])cc1`: the max response was -1.6%.
Next, `Cc1c(CCOC(=O)CC23CC4CC(CC(C)(C4)C2)C3)sc[n+]1Cc1ccc([N+](=O)[O-])cc1`: -3.94%.
Regarding `Cc1c(C(=O)N2CC(C)OC(C)C2)sc2nc(-c3ccccc3)cn12` (stereo unspecified), the max response is 26.8% (active).
For `COc1cc(OC)c(OC)cc1/C=N/Nc1ncnc2c1[nH]c1ccc(C)cc12`, the max response is -3.15%.
As to `COc1ccc(Cc2nnc(NC(=O)c3cc(OC)c(OC)c(OC)c3)s2)cc1OC`, the max response is -3.75%.
Next, `Cc1ccc(F)cc1NC(=O)c1cccc(N(C)C)c1`: 28.9% (active); `CCN(CC(=O)Nc1ccc2c(c1)OCO2)S(=O)(=O)c1ccccc1`: -0.651%; `CC(Cc1cccs1)N(Cc1ccc(Cl)cc1)C(=O)c1ccncc1` (stereo unspecified): -4.21%.
Next, `Cc1cccc(C(=O)OCC(=O)Nc2ccc(F)cc2)c1`: 10% (active); `COC(=O)c1ccc(C(=O)OC)c(NC(=S)N2CCN(c3ccc(F)cc3)CC2)c1`: -7.21%; `C=CCC1(CC=C)CCCN1C(=O)c1cc(COc2ccc(-n3cncn3)cc2)on1`: 7.87%.
For the compound `CC1Cc2ccccc2N1C(=O)CSc1nnc(C2CC2)n1C` (stereo unspecified), the max response was -2.64%.
Next, `O=C(CSCc1c(F)cccc1Cl)NCC1CCCO1` (stereo unspecified): 13.1%; `Cc1ccc(C)c(CN2CCC(CNC(=O)Nc3ccc(C)c(F)c3)CC2)c1`: 1.71%.
Next, `CCc1nnc(NS(=O)(=O)c2ccc(NC(=S)NC(=O)c3cccs3)cc2)s1`: 0.706%.
In the case of `NS(=O)(=O)c1cccc(NC(=O)CC23CC4CC(CC(Br)(C4)C2)C3)c1`, the max response was -0.826%.
Next, `O=C(Nc1cc(N2CCOCC2)ncn1)NC1(C(F)(F)F)Oc2ccc(Cl)cc2O1` (stereo unspecified): 45.4% (active); `COC(=O)CCNc1ccc2c(c1)OCCO2`: 48.2% (active); `O=C(Nc1ccc(N2CCN(C(=O)c3ccccc3)CC2)c(Cl)c1)c1ncn[nH]1`: -0.606%.
With `CCN(CC)C(=O)CN(c1cccc(OC)c1)S(=O)(=O)c1ccc(C)cc1`, the max response was 1.38%.
On to `Cn1c(N)c(C(=O)COC(=O)c2cnc(Cl)c(Cl)c2)c(=O)n(C)c1=O`, for which the max response was -2.82%.
Next, `CCCCOc1ccc(-c2ncc(C(=O)OCC)c(N)n2)cc1`: 42.2% (active); `O=S(=O)(Nc1ccccc1Cl)c1cccc2nsnc12`: 1.19%.
Next, `CC(=O)c1cccc(NC(=O)[C@@H](NC(N)=O)C(C)C)c1`: -2.8%; `O=C1Nc2cc(C(=O)N3CCN(c4ccc(F)cc4)CC3)ccc2NC1CSCc1cccc(F)c1` (stereo unspecified): 2.89%; `CC(C)(C)NS(=O)(=O)c1ccc(NC(=O)C2CCCO2)cc1` (stereo unspecified): -3.65%.
With `COc1ccc(OC)c(C(=O)c2ccc(C(=O)N3CCN(Cc4csc(C)n4)CC3)cc2)c1`, the max response was -2.77%.
Next, `N#CCC(=O)N/N=C/c1ccc(SCC(=O)Nc2ccccc2)o1`: 2.34%; `Cc1ccc(S(=O)(=O)N(C)C)cc1NC(=O)COC(=O)C1COc2ccccc2O1` (stereo unspecified): -1.56%; `Cc1ccc2c(c1)N(CC(=O)N1CCC(C)CC1)C(=O)c1cccnc1O2`: -1.05%.
`CCC1Oc2ccccc2N(CC(=O)NCCCN2CCN(CC)CC2)C1=O` (stereo unspecified): the max response is -1.43%.
Next, `CCN(CC)CC(=O)Nc1sc2c(c1C(=O)c1ccccc1C)CCC2`: -2.82%; `Cn1c(SCc2ccc(F)cc2)nnc1-c1ccncc1`: 10.5%; `COc1ccccc1OCc1ccc(C(=O)N2CCN(C)CC2)o1`: 1.3%.
Consider `CCOc1ccc(OCc2cccc(C(=O)N(CC)CC)c2)cc1`, for which the max response was 47.9% (active).
With `O=C(CCn1c(SCC(=O)c2ccccc2)nc2ccccc2c1=O)NCc1ccc(F)cc1`, the max response was -3.48%.
Next, `CCC(C)Cn1c(O)cc2nn(-c3nc4ccccc4s3)c(=O)c-2c1C` (stereo unspecified): 3.42%; `Cc1cc(C)c2nc(N(CCN(C)C)C(=O)/C=C/c3cccs3)sc2c1`: -3.7%.
For the compound `CC(C)C(=O)Nc1ccc(C(=O)NNC(=O)c2cccs2)cc1`, the max response is 19.4% (active).
Regarding `COc1ccc(CC(=O)N2N=C(C)CC2(O)C(F)(F)F)cc1` (stereo unspecified), the max response was 15.5%.
On to `COC(=O)c1cccc(N(C(=O)c2ccco2)C(C(=O)NC2CCCC2)c2ccco2)c1` (stereo unspecified), for which the max response is -1.82%.
On to `Cc1c(C(=O)NCc2ccccc2)cnn1-c1ccccc1`, for which the max response is 22.7%.
With `CCCC1=Nc2cc(C(=O)NCc3ccco3)ccc2Sc2ccccc21`, the max response was 12.1%.
In the case of `O=C(CSc1ccsc1[N+](=O)[O-])N1CCCCC1` it was 26.9%.
For the compound `O=S(=O)(NCC1OCCc2ccccc21)c1ccccc1` (stereo unspecified), the max response was 1.35%.
As for `CCOC(=O)N1CCN(C(=S)Nc2ccc(C)cc2C)CC1`, the max response was -5.54%.
In the case of `Cc1cc(C(=O)NNC(=S)NC(C)c2ccccc2)cs1` (stereo unspecified) it was -2.7%; in that of `O=C(Nc1ccn(Cc2ccccc2)n1)c1n[nH]c([N+](=O)[O-])c1Cl`, 47.7% (active); in that of `O=C(CSc1ccc(-c2cccs2)nn1)Nc1ccccc1F`, 16.1%.
As for `CCOC(=O)N/N=C/c1cn(Cc2ccccc2Cl)c2ccccc12`, the max response is 4.93%.
In the case of `Cc1ccccc1Nc1scc(-c2ccc(Br)cc2)[n+]1-c1ccccc1C` it was 12.1%.
As for `O=C(Nc1ccc(C(=O)O)cc1)/C(=C\c1ccccc1)NC(=O)c1ccc(Br)cc1`, the max response is -2.74%.
In the case of `Cc1ccc(C(=O)NC(=S)NCCN2CCOCC2)cc1` it was 31.2% (active); in that of `N#Cc1ccccc1NC(=O)c1cccc(COc2ccc(Cl)cc2Cl)c1`, 116% (active); in that of `O=C(c1cc2cc(Br)cc(Br)c2oc1=O)N1CCOCC1`, 0.493%.
`Cc1ccc(S(=O)(=O)/N=C(\N)c2ccc(F)cc2)cc1`: the max response is 6.04%.
In the case of `CN(C)CCCN(C(=O)COc1ccccc1)c1nc2c(Cl)cccc2s1` it was -4.5%; in that of `Nc1nonc1-n1nnc(C(=O)N/N=C/c2ccc(Cl)cc2)c1-c1ccc2c(c1)OCO2`, -1.92%; in that of `CCOC(=O)C1=C(c2ccccc2)NC(=O)NC1c1cc(OC)c(OC)cc1OC` (stereo unspecified), 1.07%.
